Source: PubChem BioAssay AID588855 (National Center for Advancing Translational Sciences (NCATS), 2011)
About 5,000 (1.2%) of roughly 410,000 compounds were called active. Where a call stands in place of a potency, no number is given. Roughly 13% stayed inconclusive and do not appear here. This is one part of a sample in which actives are shown more often than they occur. Calls come from the whole dose curve; as a rule, active = well fitted inhibition curve with a large enough effect; inconclusive = small, poorly fitted or top-dose-only effect; inactive = no such curve, though single readings can be large or run the other way.

Test: qHTS for Inhibitors of TGF-b; note: nearly all actives have a fitted effect of over 65% in size
Settings: HepG2 CAGA-GFP TGF-b/SMAD3 reporter, GFP fluorescence, 18 h, TGF-beta stimulated, 500 pg/mL final; series mostly up to 46.1 µM
How it was run: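 GFP signal (ex488/em500-530) from TGF-beta-stimulated HEPG2 CAGA-GFP cells, 500 pg/mL final, 18 h at 37 degrees C in DMEM plus 1% FBS, normalized to unstimulated and DMSO-stimulated controls.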
Potency is the fitted concentration of half-maximal effect.

SMILES	Potency
Cc1ccc(CSc2nc3cccnc3n2Cc2ccc(C(=O)NC3CC3)cc2)cc1	inactive
CCn1cc2nc(SCc3ccccc3Cl)n(CCc3ccccc3)c(=O)c2n1	inactive
c1ccc2cc3c(NCCN4CCOCC4)ccnc3cc2c1	3.98 µM (active)
CCOc1cc(C(=O)Nc2nnc3n2CCS3)cc(OCC)c1OCC	inactive
COc1ccccc1CNc1nc(Nc2ccccc2Cl)c2sccc2n1	inactive
Cc1ccc(-c2nc3ccc(Cl)cn3c2Cc2ccccc2)cc1	inactive
CC(=O)c1ccc2c(c1)c1ccccc1n2CC(C)C	7.08 µM (active)
O=C(CSc1oc(-c2ccc(F)cc2)nc1S(=O)(=O)c1ccc(Br)cc1)NC1CCCCC1	inactive
CC1CCN(c2nc3ccc(C(=O)N4CCN(c5ccccc5)CC4)cc3s2)CC1	inactive
NC(=O)CSc1oc(-c2cccs2)nc1S(=O)(=O)c1ccccc1	inactive
O=C(/C(=C/c1cccc(Cl)c1)c1nc2ccccc2[nH]1)c1ccccc1	3.16 µM (active)
CN(C)c1ccc(/C=C/C=C/c2ccnc3ccccc23)cc1	inactive
CC1CCCCC1NC(=O)/C(C#N)=C/C=C/c1ccccc1[N+](=O)[O-] (stereo not drawn)	20 µM (active)
Cc1c(C(=O)N(C)C)sc2c1c(=O)n(-c1ccc(F)cc1)c(=O)n2CC(=O)N(C)c1ccccc1	inactive
CCOC(=O)c1ccc(NC2=CC(c3ccc(OCC)cc3)N(c3ccc(C(=O)OCC)cc3)C2=O)cc1 (stereo not drawn)	inactive
Cc1ccccc1S(=O)(=O)NC(=O)C1(C)CCN1C(=O)Cc1ccc(Cl)cc1Cl (stereo not drawn)	inactive
COc1cc(/C=C2\Oc3ccc(C#Cc4ccc(O)cc4)cc3C2=O)cc(OC)c1	7.08 µM (active)
O=C1CC(c2ccccc2)CC2=C1C(c1ccco1)n1nc(C(F)(F)F)nc1N2 (stereo not drawn)	inactive
CCC(C)NC(=O)Cn1c(=O)n(-c2ccc(Cl)cc2)c(=O)c2c3c(sc21)CCCC3 (stereo not drawn)	inactive
COc1cc(OC)c(NC(=O)c2c3c(nn2C)-c2ccccc2SC3)cc1Cl	inactive
COc1ccccc1NC(=O)c1cc(S(=O)(=O)NCCc2ccccc2)ccc1F	inactive
C[C@@H](NC(=O)OC(C)(C)C)c1nnc(S(=O)(=O)Cc2ccccc2)o1	14.1 µM (active)
Cc1c(C=O)c2ccccc2n1CCOc1ccccc1	inactive
COc1ccc(N(C)C(=O)CCS(=O)(=O)c2cccc3nsnc23)cc1	inactive

SMILES	Potency
CC(C)CC[n+]1ccn(C2=C([O-])c3ccccc3C(=O)/C2=N\S(=O)(=O)c2ccccc2)c1	3.16 µM (active)
Cc1ccc(NC(=O)c2cc3cc(C)ccc3n2C)cc1	inactive
Cc1ccc(C)c(S(=O)(=O)n2nc(C)c(S(=O)(=O)N3CCC(C)CC3)c2C)c1	inactive
COc1cc2[nH]c(C)c(CCN3CCN(c4ccccc4)CC3)c2cc1OC	inactive
CN(C)c1ccc(/C=C2\C=Cc3ccccc32)cc1Br	inactive
O=C(Nc1ccccc1F)C(c1ccccc1)N1Cc2ccccc2C1=O (stereo not drawn)	inactive
C=CS(=O)c1sc(Cl)c(N2CCOCC2)c1[N+](=O)[O-] (stereo not drawn)	11.2 µM (active)
Cc1ccccc1-c1nc(SCC(=O)N(C)c2ccccc2)c2c(=O)n(C)c(=O)n(C)c2n1	inactive
Cc1cc(C)cc(NC(=O)Cc2csc(C)n2)c1	inactive
Cc1ccc(C)c(Cn2c(CCCNC(=O)C3CCCCC3)nc3ccccc32)c1	inactive
Cc1cc(Br)ccc1NC(=O)Cn1cnc2sc(C)c(S(=O)(=O)N3CCN(C)CC3)c2c1=O	inactive
Fc1ccc(-c2ccc(NCCN3CCOCC3)nn2)cc1	inactive
C=C(C)C(=O)O[C@H]1C/C(C)=C\C(=O)/C=C(\C)[C@H](O)[C@@H]2OC(=O)C(=C)[C@@H]21	3.55 µM (active)
CCCc1nn2c(=O)cc(COC(=O)c3ccc(NC(=O)C(C)Oc4ccccc4)cc3)nc2s1 (stereo not drawn)	inactive
CC(C)(C)c1ccc(C(CC(=O)O)NS(=O)(=O)Cc2ccccc2)cc1 (stereo not drawn)	inactive
COc1ccc(N/C=C(\C2OC(=O)c3ccccc32)[N+](=O)[O-])cc1 (stereo not drawn)	inactive
CN(C)C(CNC(=O)c1ccc(OCc2cn3ccccc3n2)cc1)c1ccco1 (stereo not drawn)	inactive
COc1cc(-c2c(-c3ccc4c(c3)OCO4)noc2C)ccc1F	inactive
CCOc1c(Nc2cccc(Cl)c2)c(=O)c1=O	inactive
Cc1ccc(NC(=O)C(Cc2ccccc2)NS(=O)(=O)c2ccc3c(c2)oc(=O)n3C)cc1C (stereo not drawn)	inactive
O=C(CCl)Nc1ccc(Sc2ccc(NC(=O)CCl)cc2)cc1	10 µM (active)
COc1ccccc1NC(=O)c1cc(Cl)nnc1Cl	inactive
O=c1cc(CN2CCCCCCC2)c2c(ccc3ccccc32)o1	inactive
CC(Nc1nc(N2CCN(CCO)CC2)nc2ccccc12)c1ccccc1 (stereo not drawn)	inactive

SMILES	Potency
Cc1noc(C)c1NC(=O)Nc1ccc2c(c1)C(=O)N([C@H](C)CO)C[C@H](C)[C@@H](CN(C)C(=O)Nc1ccccc1)O2	inactive
Cc1ccc(S(=O)(=O)n2nc(C)c(S(=O)(=O)N3CCCCCC3)c2C)cc1	inactive
O=C(COC(=O)C1CCCO1)Nc1nc(-c2ccc(F)cc2)cs1 (stereo not drawn)	inactive
OCC1OC(n2cnc3c(N4CCCC4)ncnc32)C(O)C1O (stereo not drawn)	2.82 µM (active)
CCOC(=O)N1CCc2c(sc3c2C(=O)NC(c2ccccc2F)N3)C1 (stereo not drawn)	inactive
CN(C)C(=O)c1cccc(-c2cnc3c(NC=O)cc(-c4ccc(C(=O)N5CCOCC5)cc4)cn23)c1	inactive
Cc1ccc(S(=O)(=O)Nc2ccc3c(c2)C(=O)N([C@H](C)CO)C[C@@H](C)[C@@H](CN(C)C(=O)Nc2cccc4ccccc24)O3)cc1	11.2 µM (active)
O=C1NC(Nc2nc3ccccc3s2)(C(F)(F)F)C(=O)N1C1CCCCC1 (stereo not drawn)	7.94 µM (active)
COc1ccc(C(=O)c2c3ccc([N+](=O)[O-])cc3[n+]([O-])n2CCCN)cc1	8.91 µM (active)
Cc1cccnc1C(NC(=O)C1CCN(Cc2ccc(Cl)c(Cl)c2)CC1)c1ccc(Cl)cc1 (stereo not drawn)	11.2 µM (active)
COc1ccc(CCNc2nc3c(-c4cccc(F)c4)nnn3c3ccccc23)cc1OC	inactive
Cc1ccc(C(=O)Nc2ccc(OCc3cc(=O)n4c(C)csc4n3)cc2)cc1	inactive
CCc1ccc(NC(=O)N2CCN(C(=O)c3nsc4ccccc34)CC2)cc1	inactive
CC(=O)N1c2ccccc2CC1C(=O)N1CCN(c2ccc(F)cc2)CC1 (stereo not drawn)	inactive
Cc1cc(=O)oc2cc(OCC(=O)N3CCN(c4ccc(F)cc4)CC3)c(Cl)cc12	inactive
C[C@]12c3[nH]c4ccc(Cl)cc4c3CCN1C(=O)[C@@H](CC(=O)NCCCn1ccnc1)C[C@@H]2C(=O)N1CCOCC1	inactive
Cc1ccc(S(=O)(=O)N(CC(=O)Nc2ccc(Cl)cc2Cl)c2ccccc2C)cc1	inactive
Cc1ccc(S(=O)(=O)N2CCN(CC(=O)N/N=C/c3ccc(Br)s3)CC2)cc1	inactive
Cc1ccc2nc(-c3ccccc3)c(CC3CCCCC3)n2c1	inactive
CN(C)c1cccc2ccccc12	inactive
Cc1ccc(C(=O)Nc2ccc(C(=O)O)cc2)cc1S(=O)(=O)Nc1ccccc1	inactive
CCn1c2ccccc2c2cc(NC(=O)COc3ccc(C)cc3C)ccc21	inactive
Cc1ccc(Cl)cc1N(C)C(=O)C1CCCN(c2ncnc3onc(-c4ccc(F)cc4)c23)C1 (stereo not drawn)	11.2 µM (active)
COc1ccc(-c2cc(NC=O)c3ncc(-c4ccccc4)n3c2)cc1OC	inactive

SMILES	Potency
Cc1ccc(S(=O)(=O)N(CC(=O)N/N=C/c2ccc(F)cc2)c2cccc3cccnc23)cc1	inactive
Cc1ccc(S(=O)(=O)NCc2nc3nc(C)cc(C)n3n2)cc1	inactive
COc1ccc(CNc2nc(-c3ccccc3)nn2C(=O)c2ccccc2OC)cc1	inactive
Cc1cc([N+](=O)[O-])ccc1NCc1cccc([N+](=O)[O-])c1	10 µM (active)
CCOc1ccc(NC(=O)CC2C(=O)N(c3cccc(OC)c3)C(=O)N2C2CCCCC2)cc1 (stereo not drawn)	inactive
O=C(CSc1nc2c(c(=O)[nH]1)CN(Cc1ccc3c(c1)OCO3)CC2)Nc1cc(F)ccc1F	inactive
Cc1ccc(-c2noc(-c3nnn(-c4cccc(C(F)(F)F)c4)c3N)n2)cc1	inactive
COc1ccc(NS(=O)(=O)c2cc(NC(=O)/C=C/c3cc(OC)c(OC)c(OC)c3)ccc2N2CCCCC2)cc1	inactive
Cc1ccc2nc(/C(C#N)=C/c3ccccc3F)[nH]c2c1	inactive
Cc1ccc(-n2c(SCC(=O)N3c4ccccc4Sc4ccccc43)nnc2-c2ccncc2)cc1	inactive
COc1ccc(NC(=O)c2sc3nc[nH]c(=O)c3c2C)cc1	inactive
CC(C)C12CN3CC(C(C)C)(CN(C1)C3c1ccc(OCc3ccccc3)cc1)C2=O (stereo not drawn)	inactive
CCOC(=O)N1CCC(NC(=O)c2cnn(-c3cccc(C)c3)c2C2CCN(C(=O)OC(C)(C)C)CC2)CC1	inactive
O=C(Cn1nc(Cc2cccnc2)c2ccccc2c1=O)NCC1CCCO1 (stereo not drawn)	inactive
Cc1nn(-c2ccc(F)cc2)c(-n2cccc2)c1C(=O)N1CCN(c2ccccc2)CC1	inactive
O=C1c2ccccc2C(=O)N1CCOc1ccc(F)cc1	inactive
Cc1ccc2nc(COc3ccc(NC(=O)COc4ccccc4F)cc3)cc(=O)n2c1	inactive
Cc1nnc(N2CCCC(C(=O)NCCN(C)C)C2)c2nn(-c3ccccc3)c(C)c12 (stereo not drawn)	inactive
COc1ccc(SCc2cc(=O)c3ccc(C)c(C)c3[nH]2)cc1	inactive
CCN(c1ccc(Cl)cc1)S(=O)(=O)c1nnc(NC(=O)c2ccco2)s1	inactive
Cc1ccc(NC(=O)C(=O)NCC(c2cccnc2)N2CCOCC2)cc1 (stereo not drawn)	inactive
